Records with an inconclusive call do not appear. The source made the active and inactive calls. Rule for the calls, unless noted: active = hit-call score of the fitted dose curve at least 0.9, where 1 is the maximum; inconclusive = response in the unintended direction; inactive = score below 0.9.
Tests used:
[1] = TOX21_p53_BLA_p2_viability: Viability Assessment in the Tox21 HCT-116 p53 Agonism Beta-lactamase Assay, Phase 2 (AID 2283591);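 note: compound exposure lasted 16 h at 37 °C; actives lower the ATP signal meaning cytotoxicity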
Summary of the method: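 Cytotoxicity readout: CellTiter-Glo ATP luminescence, 30 min at room temperature, after the beta-lactamase read. Cells were HCT116 exposed 16 h at 37C to compounds pin-transferred at 217-fold dilution from DMSO stocks.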

[2] = target: Cellular tumor antigen p53 (Homo sapiens) (UniProt P04637); assay: TOX21_p53_BLA_p2_ratio: Tox21 HCT-116 p53 Agonism Beta-lactamase Assay, Ratio, Phase 2 (AID 2283592)
Cellular tumor antigen p53 (Homo sapiens), sequence (P04637 whole entry, looked up): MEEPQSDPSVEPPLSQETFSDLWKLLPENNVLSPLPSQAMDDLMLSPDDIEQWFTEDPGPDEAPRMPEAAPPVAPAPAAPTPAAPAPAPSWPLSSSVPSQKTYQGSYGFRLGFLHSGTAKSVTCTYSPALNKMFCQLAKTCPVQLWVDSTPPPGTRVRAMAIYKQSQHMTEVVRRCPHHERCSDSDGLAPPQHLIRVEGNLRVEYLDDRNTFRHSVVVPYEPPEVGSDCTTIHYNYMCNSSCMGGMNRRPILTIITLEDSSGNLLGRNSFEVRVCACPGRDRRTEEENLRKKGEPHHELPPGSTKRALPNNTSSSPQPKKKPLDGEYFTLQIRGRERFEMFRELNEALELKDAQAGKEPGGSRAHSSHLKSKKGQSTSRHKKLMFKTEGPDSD
Summary of the method: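 Human colon HCT116 cells with an inducible p53 beta-lactamase reporter are exposed to test chemicals for 16 h at 37C. Reporter induction is read as the 460/530 nm emission ratio after CCF4-AM loading, normalized to DMSO.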

[3] = target: Cellular tumor antigen p53 (Homo sapiens) (UniProt P04637); assay: TOX21_p53_BLA_p3_ratio: Tox21 HCT-116 p53 Agonism Beta-lactamase Assay, Ratio, Phase 3 (AID 2283596)
Summary of the method: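 HCT116 p53-bla cells (4000/well) given compound in DMSO (217-fold dilution) after 5 h, incubated 16 h at 37C. CCF4-AM substrate 2 h at room temperature; 460/530 nm emission ratio, gain fitted against DMSO.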

[4] = TOX21_p53_BLA_p4_viability: Viability Assessment in the Tox21 HCT-116 p53 Agonism Beta-lactamase Assay, Phase 4 (AID 2283597);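 note: hits lower the luminescence signal meaning cytotoxicity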
Summary of the method: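 Luminescent ATP readout (CellTiter-Glo, 30 min, room temperature) in the same wells as the p53 bla ratio. HCT116 cells were treated for 16 h at 37C with DMSO-dissolved compounds.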

[5] = target: Cellular tumor antigen p53 (Homo sapiens) (UniProt P04637); assay: TOX21_p53_BLA_p5_ratio: Tox21 HCT-116 p53 Agonism Beta-lactamase Assay, Ratio, Phase 5 (AID 2283599)
Summary of the method: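 Beta-lactamase reporter ratio (blue 460 nm over green 530 nm, 405 nm excitation) after 2 h CCF4-AM loading, in HCT-116 cells exposed 16 h at 37 C to compounds pinned at 217-fold dilution. Increases relative to DMSO baseline scored.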

[6] = TOX21_p53_BLA_p5_viability: Viability Assessment in the Tox21 HCT-116 p53 Agonism Beta-lactamase Assay, Phase 5 (AID 2283600)
Summary of the method: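 Seeded cells (4000/well) settle 5 h before compound addition. Plates then incubate 16 h at 37C, receive FRET substrate for 2 h, and finally CellTiter-Glo, with luminescence measured after a 30 min room-temperature incubation.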

[7] = target: Cellular tumor antigen p53 (Homo sapiens) (UniProt P04637); assay: TOX21_p53_BLA_p4_ratio: Tox21 HCT-116 p53 Agonism Beta-lactamase Assay, Ratio, Phase 4 (AID 2283601)
Summary of the method: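 Signal is the blue/green (460nm/530nm) ratio of cleaved versus uncleaved CCF4-AM substrate, read after 2 h substrate loading. Cells were HCT116 carrying the p53-responsive beta-lactamase reporter, dosed 16 h at 37C, 5% CO2; CellTiter-Glo measured in parallel.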

[8] = TOX21_p53_BLA_p3_viability: Viability Assessment in the Tox21 HCT-116 p53 Agonism Beta-lactamase Assay, Phase 3 (AID 2283593);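 note: cells exposed to compound for 16 h before reading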
Summary of the method: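 Cellular ATP was quantified by CellTiter-Glo luminescence, read after 30 min at room temperature. Beforehand, HCT116 cells (4000/well) received compound 5 h post-seeding, 217-fold diluted from DMSO, then incubated 16 h at 37C.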

[9] = CCTE_Harrill_HTTr_Viability_MCF7: CCTE's 6-hour Cell Viability Assessment for the High-Throughput Transcriptomics (HTTr) Platform, in MCF-7 cells cultured in DMEM + 10% fetal bovine serum, Harrill Lab (AID 2284010; active = hit-call score of the fitted dose curve at least 0.9, where 1 is the maximum; inactive = score below 0.9)
Summary of the method: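 MCF-7 cells in DMEM + 10% FBS, 384-well, exposed 6 h to an eight-point dilution series. Membrane integrity scored by high-content imaging of propidium iodide exclusion; bidirectional fit versus DMSO.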

[10] = CCTE_Harrill_HTTr_Apoptosis_MCF7: CCTE's 6-hour Apoptosis Assessment for the High-Throughput Transcriptomics (HTTr) Platform, in MCF-7 cells cultured in DMEM + 10% fetal bovine serum, Harrill Lab (AID 2284011; active = hit-call score of the fitted dose curve at least 0.9, where 1 is the maximum; inactive = score below 0.9)
Summary of the method: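 Apoptosis in MCF-7 cells grown in DMEM with 10% fetal bovine serum was scored after a six hour exposure by high content imaging of caspase-3/7 activation (CellEvent Caspase 3/7 Green), with DMSO serving as negative control and baseline.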

[11] = target: Thyroid hormone receptor alpha (Rattus norvegicus) + Thyroid hormone receptor beta (Rattus norvegicus) (UniProt P18113+P63059); assay: TOX21_TR_LUC_GH3_Antagonist_Followup: Tox21 GH3 Thyroid Hormone Receptor Antagonism Luciferase Follow-Up Assay (AID 2283942)
Summary of the method: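 Confirmatory qHTS, antagonist mode: T3 (1.0 nM final) + test cpd, 15 conc, 92 uM–5nM final, GH3 rat pituitary line, 24 h, 37C. Luc reporter, RLU vs DMSO.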

THRA (gene 7067) = THRA (gene 7067) (UniProt P10827); assay: TOX21_TRA_COA_Antagonist_Followup_ratio: Tox21 Thyroid Hormone Receptor alpha Antagonism through Coactivator Recruitment Follow-Up Assay, Ratio (AID 2283953)
THRA (gene 7067), sequence (P10827 whole entry, looked up, the tested form may be a part): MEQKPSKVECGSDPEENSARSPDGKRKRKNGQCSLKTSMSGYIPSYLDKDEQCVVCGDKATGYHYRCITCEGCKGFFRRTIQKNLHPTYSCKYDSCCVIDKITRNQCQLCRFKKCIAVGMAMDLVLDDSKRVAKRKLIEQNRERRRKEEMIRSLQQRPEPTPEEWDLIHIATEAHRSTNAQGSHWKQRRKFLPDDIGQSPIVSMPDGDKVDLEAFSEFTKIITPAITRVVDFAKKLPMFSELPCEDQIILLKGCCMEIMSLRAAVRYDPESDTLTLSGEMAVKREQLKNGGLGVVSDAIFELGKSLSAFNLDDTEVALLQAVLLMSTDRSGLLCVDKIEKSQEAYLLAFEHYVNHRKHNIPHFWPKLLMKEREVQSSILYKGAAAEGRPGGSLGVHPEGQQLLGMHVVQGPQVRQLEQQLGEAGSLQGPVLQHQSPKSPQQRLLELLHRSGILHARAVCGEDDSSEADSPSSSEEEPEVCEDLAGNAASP
Summary of the method: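 520:495 nm emission ratio (excitation 340 nm) reports fluorescein-SRC-2 peptide recruitment to GST-TRα LBD by TR-FRET with Tb anti-GST antibody. Values were normalized to DMSO (0%) and T3 control wells (100%); loss of signal indicated antagonism.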

[12] = TOX21_TRB_BLA_Antagonist_Followup_viability: Viability Assessment in the Tox21 Thyroid Hormone Receptor beta Antagonism Beta-lactamase (BLA) Follow-Up Assay (AID 2283961)
Summary of the method: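 In the same wells as the reporter read, cell health was gauged by CellTiter-Glo ATP luminescence, with signal loss indicating reduced viability. Cells had been exposed to test compounds for 18 h.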

THRB (gene 7068) = THRB (gene 7068) (UniProt P10828); assay: TOX21_TRB_BLA_Antagonist_Followup_ratio: Tox21 Thyroid Hormone Receptor beta Antagonism Beta-lactamase (BLA) Follow-Up Assay, Ratio (AID 2283958)
THRB (gene 7068), sequence (P10828 whole entry, looked up, the tested form may be a part): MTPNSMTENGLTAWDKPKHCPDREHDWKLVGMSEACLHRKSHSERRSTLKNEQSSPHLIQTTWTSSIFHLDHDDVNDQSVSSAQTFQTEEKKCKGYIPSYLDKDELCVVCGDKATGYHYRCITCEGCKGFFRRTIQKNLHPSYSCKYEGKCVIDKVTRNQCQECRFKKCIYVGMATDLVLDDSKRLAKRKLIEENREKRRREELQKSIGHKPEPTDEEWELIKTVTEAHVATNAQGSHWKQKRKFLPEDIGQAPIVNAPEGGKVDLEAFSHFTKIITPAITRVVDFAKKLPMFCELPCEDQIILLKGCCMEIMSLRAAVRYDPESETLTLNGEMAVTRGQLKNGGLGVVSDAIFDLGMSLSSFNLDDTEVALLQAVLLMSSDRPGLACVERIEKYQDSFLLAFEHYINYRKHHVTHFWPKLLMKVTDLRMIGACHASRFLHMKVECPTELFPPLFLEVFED
Summary of the method: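 HEK293T cells with a GAL4-TRb LBD fusion and UAS-bla reporter, 3,000 cells/well in phenol red-free DMEM with 2% charcoal-stripped FBS. Exposed 18 h at 37C to 11 concentrations in triplicate; CCF4 460:530 nm ratio after 2 h, DMSO-referenced.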

Measured: AC50

CC(Cl)CCl (stereo not given)
inactive: [1] | [2] | [3] | [4] | [5] | [6] | [7]

COc1cc(C[C@@H](C)N)c(OC)cc1Br
inactive: [1] | [2] | [8] | [4] | [6]

II
inactive: [1] | [2] | [8] | [4] | [5] | [7] | [9] | [10]

CC(=O)OC1(c2ccccc2)CCN(CCc2ccccc2)CC1
inactive: [1] | [2] | [8] | [4] | [7]

NCc1cccnc1
inactive: [1] | [2] | [8] | [5] | [6] | [7]

CN1C[C@H](CNC(=O)OCc2ccccc2)C[C@@H]2c3cccc4c3c(cn4C)C[C@H]21
active: [4] 38.7 µM
inactive: [1] | [2] | [8] | [6]

Cc1ccc2c(c1)C1CN(C)CCC1N2 (stereo not given)
inactive: [1] | [2] | [8] | [5] | [7]

C=CC(=O)OCC(C)C
inactive: [1] | [2] | [8] | [5] | [6] | [7]

CCOc1ccc2c3c1O[C@H]1[C@@H](O)C=C[C@H]4[C@@H](C2)N(C)CC[C@@]341
inactive: [1] | [2] | [3] | [4]

CCC(=O)O[C@](Cc1ccccc1)(c1ccccc1)[C@H](C)CN(C)C
inactive: [1] | [2] | [8] | [4] | [5] | [7]

CN1CCc2cc(Cl)c(O)cc2[C@H]2c3ccccc3CC[C@@H]21
inactive: [1] | [2] | [3] | [4] | [5] | [6]

SCc1ccccc1
inactive: [1] | [2] | [8] | [5] | [7]

COc1cc(CC(C)N)c(OC)cc1Br (stereo not given)
inactive: [1] | [2] | [8] | [4] | [5] | [6] | [7]

ClC(Cl)(Cl)C(Cl)(Cl)Cl
inactive: [1] | [2] | [8] | [6]

O=C(O)c1ccccn1
inactive: [1] | [2] | [3] | [4] | [5] | [6]

CCC(COC(=O)c1cc(OC)c(OC)c(OC)c1)(c1ccccc1)N(C)C (stereo not given)
inactive: [1] | [2] | [8] | [6] | [7] | [11] | THRA (gene 7067) | [12]

Cc1ccc2c(C)cccc2c1
inactive: [1] | [2] | [3] | [4] | [5] | [6] | [7]

C=CCOCC1CO1 (stereo not given)
inactive: [1] | [2] | [3] | [4] | [5] | [6]

Cc1cc(C)c(C(=O)P(=O)(C(=O)c2c(C)cc(C)cc2C)c2ccccc2)c(C)c1
inactive: [1] | [2] | [8] | [5] | [7]

O=C1CN=C(c2ccccc2)c2cc(Cl)ccc2N1
inactive: [1] | [2] | [3] | [4]

Clc1c(Cl)c(Cl)c(Cl)c(Cl)c1Cl
inactive: [1] | [2] | [8] | [4] | [6] | [7]

CCN(CC)CCOC(=O)C(O)(c1ccccc1)c1ccccc1
inactive: [1] | [2] | [8] | [5] | [6]

Cc1nc2ccccc2c(=O)n1-c1ccccc1Cl
inactive: [1] | [2] | [8] | [4] | [6]

CCC1(c2ccccc2)CCC(=O)NC1=O (stereo not given)
inactive: [1] | [2] | [8] | [5] | [6]

OCC(Br)CBr (stereo not given)
inactive: [1] | [2] | [3] | [4] | [5] | [6]

COc1cc(C[C@H](C)N)c(OC)cc1Br
inactive: [1] | [2] | [8] | [5] | [7]

O=C(Cl)OCc1ccccc1
inactive: [1] | [2] | [8] | [6] | [7]

CNP(=O)(OC)Oc1ccc(C(C)(C)C)cc1Cl (stereo not given)
inactive: [1] | [2] | [3] | [5] | [6] | [7]

COCCC#N
inactive: [1] | [2] | [3] | [4] | [6] | [7]

CCN(CC)CCO[C@H]1CC[C@@]2(C)C(=CC[C@@H]3[C@@H]2CC[C@]2(C)C(=O)CC[C@@H]32)C1
inactive: [1] | [2] | [3] | [4] | [5] | [6] | [7] | [11] | THRA (gene 7067) | THRB (gene 7068) | [12]

O=P(O)(O)C(Cl)(Cl)P(=O)(O)O
inactive: [1] | [2] | [3] | [4] | [5] | [6] | [7]

CCOP(=S)(OCC)Oc1ncn(-c2ccccc2)n1
inactive: [1] | [2] | [3] | [4] | [6] | [7]

C[C@]12C=CC(=O)C=C1CC[C@@H]1[C@@H]2CC[C@]2(C)OC(=O)CC[C@@H]12
inactive: [1] | [2] | [3] | [5] | [6] | [7]

c1ccc(OCC2CO2)cc1 (stereo not given)
inactive: [1] | [2] | [3] | [4] | [6] | [7]
